# Screening results as filed in PubChem BioAssay.
# Hits are enriched below; roughly 4.6% of the tested compounds scored in any of these assays.
# D1 agonist – Allosteric Agonists of the Human D1 Dopamine Receptor: qHTS | D(1A) dopamine receptor (Homo sapiens), P21728 | HEK293 T-REx D1 cells, calcium flux, agonist mode | activation, % at 2 µM | 1% of 360,000 active | AID 504660, 2011; note: 0% is about no effect
#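 Inducible HEK293 T-REx D1 cells, force-coupled to calcium signalling, were plated at 4000 cells/well with tetracycline and held overnight at 30 C. After no-wash calcium dye loading, compound-evoked calcium rise over 180 s flagged agonists.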
# TRHR ag – qHTS for Small Molecule Agonists and Allosteric Enhancers of Human TRH Receptor: Primary Screen for Agonists; Thyrotropin-releasing hormone receptor (Homo sapiens), P34981; TRHR cells, calcium flux fluo-8, FDSS agonist mode; 0.18% of 360,000 active; activation, % at 2 µM; note: 0% is about no effect
# Target sequence (P34981 whole entry, looked up): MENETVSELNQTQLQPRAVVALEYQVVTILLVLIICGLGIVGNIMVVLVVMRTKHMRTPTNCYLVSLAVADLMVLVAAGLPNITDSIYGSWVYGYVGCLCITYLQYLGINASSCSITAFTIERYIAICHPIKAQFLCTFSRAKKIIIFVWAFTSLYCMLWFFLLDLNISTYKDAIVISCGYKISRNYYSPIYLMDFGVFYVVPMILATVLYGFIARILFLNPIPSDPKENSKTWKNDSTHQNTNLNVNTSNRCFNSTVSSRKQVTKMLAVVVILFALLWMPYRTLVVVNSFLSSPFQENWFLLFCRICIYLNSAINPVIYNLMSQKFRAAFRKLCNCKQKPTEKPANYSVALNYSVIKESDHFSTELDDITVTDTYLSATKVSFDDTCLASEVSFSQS
#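 Fluo-8-loaded TRHR cells; 10 s baseline, compound added, kinetic Ca2+ fluorescence read 1/s, agonist mode.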
# D1 antagonist – Antagonist of Human D 1 Dopamine Receptor: qHTS; D(1A) dopamine receptor (Homo sapiens), P21728; HEK293 TREx D1 cells, calcium flux, dopamine EC80; active compounds read low; activity change, negative = inhibition, % at 10 µM; 3.2% of 360,000 active; in the data active = activity change below about -30%; note: % is set by controls: 0 for no effect and ±100 for the full control effect
#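 Calcium flux readout: force-coupled, inducible Hek293 Trex D1 line, cells induced overnight at 30 C with tetracycline, dye-loaded 30–90 min at RT. Antagonism scored against EC80 dopamine challenge given 180 s after compound.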
# D1 PAM – Potentiators of Human D1 Dopamine Receptor: qHTS. HEK293 TREx D1 cells, calcium flux, dopamine EC20 potentiation. potentiation, % at 10 µM. 0.036% of 360,000 active. AID 504651, 2011; in the data active = potentiation above about 30%; note: 0% is about no effect
# TRHR PAM – qHTS for Small Molecule Agonists and Allosteric Enhancers of Human TRH Receptor: Primary Screen for Enhancers. TRHR cells, fluo-8 calcium fluorescence, EC20 TRH enhancement. Thyrotropin-releasing hormone receptor (Homo sapiens), P34981. enhancement, % at 2 µM. AID 493056, 2011. 0.66% of 360,000 active; in the data active = enhancement above about 30%; note: 0% is about no effect
#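 TRHR-expressing cells loaded with fluo-8 calcium dye were read kinetically (ex 480/em 530) during compound addition, then stimulated with an EC20 of TRH (10 nM final). Enhancement of the Gq-mediated intracellular calcium response was scored.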
# * hit, by the source's call; / = no result shown. Cut-off read from the data, not from the text of the source, unless noted: active = activation above about 30%; inactive = the rest.
SMILES,D1 agonist,TRHR ag,D1 antagonist,D1 PAM,TRHR PAM
O=C(Cc1ccccc1)Oc1cccc(-n2cnnn2)c1,0.6,0.4,3.2,2.6,5.4
Cc1nonc1OCCNCCNc1ccc([N+](=O)[O-])c2cccnc12,5.8,0.4,-35.0*,0.1,-11.9
COc1ccc(-c2cc(C(F)(F)F)n3nc(C(=O)N4CCC5(CC4)OCCO5)cc3n2)cc1OC,1.0,0.1,3.5,-4.0,4.2
N/C(=N\[N+](=O)[O-])N1CCN(C(=O)Oc2ccccc2)CC1,2.7,0.8,-20.2,-5.8,2.5
Cc1[nH]c2ccccc2c1CCNCc1ccco1,10.9,1.3,-40.7*,-2.7,2.1
CCn1c(O)c(C=Nc2ccc(S(N)(=O)=O)cc2)c(=O)[nH]c1=S,2.0,0.8,-0.7,7.0,4.1
Cc1sc(-n2c(C)cc(C=C3C(=O)NC(=O)NC3=O)c2C)c(C#N)c1C,9.0,0.1,-20.5,-6.1,-5.7
CN1CC=C(/C=C/c2ccc(-c3ccccc3)cc2)CC1,23.8,0.4,-40.1*,1.4,-0.2
C[C@H]1CCC/C=C/C2C[C@H](O)CC2[C@H](O)/C=C/C(=O)O1 (stereo not given in full),1.9,0.3,-41.1*,-3.4,-1.4
Cc1ccc2c(c1)C1CN(C)CCC1N2C(=O)CCCN1C(=O)c2cccc3cccc(c23)C1=O (stereo not given),1.2,0.1,-49.3*,-16.3,6.1
Cc1[nH]c2c(C(F)(F)F)cccc2c1CCN,9.0,1.8,8.3,1.9,6.3
Clc1ccccc1NC1=NCCCS1,4.8,0.4,-0.6,-2.8,35.4*
COc1ccccc1N=Cc1c(O)n(C)c(=O)n(C)c1=O,2.2,-0.5,-35.4*,0.1,-1.1
O=C(Nc1ccc(C(F)(F)F)cc1)OC1CN2CCC1CC2 (stereo not given),30.3*,4.0,-5.4,-2.9,2.6
CCNC(=O)NC(=O)C(C)OC(=O)c1c(C)nn(Cc2ccccc2Cl)c1Cl (stereo not given),5.4,-0.1,-35.3*,-3.5,-3.3
Cc1cc(N2CCCC2)ccc1C=C(C#N)C#N,32.4*,9.8,-33.0*,1.2,26.6
C=CCn1c(O)c(C(CC)=NCc2ccc3c(c2)OCO3)c(=O)[nH]c1=O,2.3,-1.0,-16.5,-4.2,6.1
Cc1ccc(N2C(=O)CC(=O)NC2=O)cc1,4.8,-0.3,-8.9,-4.8,1.4
COc1ccc(N2C(=O)CC(=O)NC2=O)cc1,1.3,-0.3,-78.9*,-6.2,3.9
CN(Cc1ccccc1)C(=O)CN1CCCC1=O,0.6,-0.3,-16.6,-4.0,18.1
CCN(CC)c1ccc(N=Cc2c(O)n(CCc3ccc(OC)c(OC)c3)c(=O)[nH]c2=O)cc1,40.2*,4.8,3.0,6.8,2.7
CN1/C(=C\C=C2C(=O)NC(=O)NC2=O)C(C)(C)c2ccccc21,107.4*,101.0*,1.1,-1.4,0.2
Cc1[nH]c2ccccc2c1CCNCc1cccnc1,2.6,0.0,1.9,-1.1,5.0
C[C@H]1CC[C@@H]2[C@@H](C)[C@H]3[C@H](C[C@H]4[C@@H]5CC=C6C[C@@H](O[C@@H]7O[C@H](CO)[C@H](O)[C@H](O[C@@H]8O[C@H](CO)[C@@H](O)[C@H](O)[C@H]8O)[C@H]7O[C@@H]7O[C@@H](C)[C@H](O)[C@@H](O)[C@H]7O)CC[C@]6(C)[C@H]5CC[C@]34C)N2C1,95.9*,14.1,-10.5,3.1,-7.4
CCCCn1c(O)c(C(CC)=NCc2ccc3c(c2)OCO3)c(=O)[nH]c1=O,1.0,-0.4,-33.9*,-0.9,0.2
COC(=O)CSC1=NN1c1cc(C)nc(N)n1,0.1,-2.7,-32.8*,6.2,-5.0
